The results in this text go back to PMC5540273 (PLoS ONE, 2017).

Like-named read-outs stand apart in the source and are kept apart here.

The test system of one experiment is GRK7. The settings on record: concentration: 1 μM, replicates: in singlicate; n = 1.
A further experiment deals with GSK3A. The conditions noted are these: concentration: 1 μM, replicates: in singlicate; n = 1.
The subject of the next experiment is GSK3B. The conditions noted are these: n = 1.
For another experiment, the system named is T1, HASPIN.
T1 construct: gene GSG2
The settings on record: concentration: 1 μM, replicates: in singlicate; n = 1.

Another experiment concerns HCK. The conditions noted are these: concentration: 1 μM, replicates: in singlicate; n = 1.
The test system of the next experiment is HIPK1. The conditions noted are these: concentration: 1 μM, replicates: in singlicate; n = 1.
A further experiment deals with HIPK2. The settings on record: concentration: 1 μM, replicates: in singlicate; n = 1.
The test system of a further experiment is HIPK3. The settings on record: concentration: 1 μM, replicates: in singlicate; n = 1.
A further experiment relates to HIPK4. The conditions noted are these: concentration: 1 μM, replicates: in singlicate; n = 1.
Another experiment has as its system HPK1. The settings on record: concentration: 1 μM, replicates: in singlicate; n = 1.
Where [1] appears, read: concentration: 1 μM, replicates: in singlicate.
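Further: KINOMEscan kinase panel screen.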

`COc1cc2nccc(Nc3ccc(NC(=O)c4ccc(C)cc4)c(O)c3)c2cc1OC.Cl` [GW440132]: the “%Inh” value in the experiment with GRK7 came to 0%; in the experiment on GSK3A, 4%; with GSK3B (setting [1]), 0%; with HASPIN it was 0%; in the experiment on HCK, 0%; with HIPK1 it was 6%. The “%Inh” value was determined as 0% in the experiment on HIPK2, 0% with HIPK3, 3% in the experiment on HIPK4 and 24% in the experiment with HPK1.
Turning to `COc1cc2ncn(-c3cc(OCC4CCCO4)c(C(N)=O)s3)c2cc1OC` (stereo not drawn) [GSK204607], the “%Inh” value worked out at 0% in the experiment with GRK7; 20% in the experiment with GSK3A; 0% with GSK3B (setting [1]); 26% in the experiment on HASPIN; 0% with HCK; 7% in the experiment with HIPK1. Also, the “%Inh” value with HIPK2 turned out to be 0%; in the experiment on HIPK3 it was 17%; in the experiment on HIPK4, 52%; in the experiment on HPK1 it was 15%.
With `Cl.Oc1ccc(-c2nc(-c3ccccc3)[nH]c2-c2ccncc2)cc1` [SB-428218], the “%Inh” value is reported as 0% in the experiment with GRK7; 11% with GSK3A; 0% with GSK3B (setting [1]); 15% in the experiment with HASPIN; 0% in the experiment with HCK; 5% in the experiment on HIPK1. The “%Inh” value with HIPK2 is on record as 16%; in the experiment with HIPK3, 1%; with HIPK4, 0%; in the experiment with HPK1, 38%.
As to `NC(=O)c1nnc2ccccc2c1N`, the “%Inh” value with GRK7 turned out to be 0%; with GSK3A it was 5%; in the experiment on GSK3B (setting [1]), 24%; in the experiment with HASPIN, 73%; with HCK, 0%; in the experiment with HIPK1, 45%. In addition, the “%Inh” value in the experiment on HIPK2 came to 50%; in the experiment with HIPK3 it was 37%; in the experiment with HIPK4, 4%; with HPK1 it was 0%.
In the case of `Cc1cc(N2Cc3ccccc3C2)nc(Nc2ccc(S(=O)(=O)N3CCOCC3)cc2)n1.Cl` [GSK1669917], the “%Inh” value in the experiment on GRK7, with GSK3A, in the experiment on GSK3B (setting [1]), in the experiment with HASPIN, in the experiment on HCK and in the experiment on HIPK1 was 0% throughout. Also, the “%Inh” value in the experiment with HIPK2 is on record as 0%; with HIPK3 it was 0%; with HIPK4, 0%; in the experiment on HPK1, 34%.
As for `Nc1nc(-c2nccs2)c(-c2ccnc3ccccc23)s1` [GW693542], the “%Inh” value in the experiment with GRK7 is on record as 0%; with GSK3A, 5%; in the experiment on GSK3B (setting [1]) it was 14%; in the experiment with HASPIN it was 0%; in the experiment on HCK, 0%; in the experiment on HIPK1 it was 3%. Further, the “%Inh” value in the experiment on HIPK2 was determined as 0%; in the experiment with HIPK3 it was 21%; in the experiment on HIPK4, 0%; with HPK1 it was 30%.
In the case of `Cc1csc(-c2nc(Nc3ccncc3)c3ccccc3n2)n1` [GW869640], the “%Inh” value is listed as 17% with GRK7; 0% in the experiment with GSK3A; 46% with GSK3B (setting [1]); 87% in the experiment with HASPIN; 23% in the experiment on HCK; 7% with HIPK1. The “%Inh” value in the experiment with HIPK2 was found to be 23%; in the experiment on HIPK3, 36%; in the experiment on HIPK4, 7%; in the experiment on HPK1, 3%.
For `Cl.c1ccc(-c2n[nH]cc2-c2ccnc(-c3ccc(CN4CCOCC4)cc3)c2)nc1` [GW776245], the “%Inh” value with GRK7 is 0%; in the experiment with GSK3A it was 0%; with GSK3B (setting [1]), 0%; in the experiment on HASPIN, 0%; in the experiment with HCK it was 13%; in the experiment with HIPK1 it was 54%. In addition, the “%Inh” value was 0% with HIPK2, 0% in the experiment with HIPK3, 17% in the experiment on HIPK4 and 64% in the experiment on HPK1.
`COc1ccccc1CNC(=O)c1cc(C(=O)c2ccccc2C)c[nH]1` [GSK364507]: the “%Inh” value in the experiment on GRK7 was 0%; in the experiment with GSK3A, 15%; in the experiment with GSK3B (setting [1]) it was 0%; in the experiment with HASPIN, 0%; with HCK it was 0%; with HIPK1, 0%. Moreover, the “%Inh” value in the experiment on HIPK2 was determined as 0%; in the experiment on HIPK3, 10%; with HIPK4, 0%; in the experiment with HPK1, 26%.
In the case of `Cc1cccc(-c2nc(C)cc(Nc3ccncc3)n2)n1` [GSK257997], the “%Inh” value in the experiment on GRK7 was 0%; in the experiment with GSK3A, 27%; in the experiment with GSK3B (setting [1]) it was 17%; with HASPIN, 31%; with HCK, 0%; with HIPK1 it was 0%. Besides, the “%Inh” value in the experiment with HIPK2 is reported as 0%; in the experiment on HIPK3 it was 7%; in the experiment with HIPK4, 0%; in the experiment with HPK1, 34%.
As to `COc1cccc(-c2cc(-c3c[nH]nc3-c3ccccn3)ccn2)c1` [GW680338], the “%Inh” value was 0% with GRK7; 3% in the experiment with GSK3A; 8% in the experiment with GSK3B (setting [1]); 23% in the experiment on HASPIN; 0% in the experiment with HCK; 11% in the experiment with HIPK1. Also, the “%Inh” value in the experiment on HIPK2 turned out to be 10%; with HIPK3 it was 22%; in the experiment with HIPK4, 21%; with HPK1, 25%.
As to `Cc1c(Cn2ccn3c(=O)cc(N4CCOCC4)nc23)cccc1C(F)(F)F` [GSK2289044], the “%Inh” value with GRK7 was 0%; in the experiment with GSK3A, 1%; in the experiment on GSK3B (setting [1]), 8%; with HASPIN it was 0%; in the experiment on HCK it was 0%; with HIPK1 it was 0%. In addition, the “%Inh” value is given as 0% with HIPK2, 24% in the experiment with HIPK3, 0% with HIPK4 and 15% in the experiment on HPK1.
For `Nc1ncnc2[nH]c(-c3ccccc3)nc12` [AH5015], the “%Inh” value is reported as 0% with GRK7; 21% in the experiment with GSK3A; 23% with GSK3B (setting [1]); 59% in the experiment on HASPIN; 0% in the experiment with HCK; 19% in the experiment with HIPK1. Further, the “%Inh” value with HIPK2 is reported as 0%; in the experiment with HIPK3, 39%; in the experiment with HIPK4, 21%; in the experiment on HPK1, 39%.
As for `Cc1nnc(-c2ccc3occ(-c4ccc(S(C)=O)cc4)c3c2)[nH]1` (stereo not drawn), the “%Inh” value in the experiment with GRK7 is 6%; in the experiment on GSK3A, 86%; in the experiment on GSK3B (setting [1]) it was 75%; with HASPIN, 25%; in the experiment on HCK it was 0%; in the experiment with HIPK1, 69%. The “%Inh” value with HIPK2 is on record as 84%; with HIPK3, 81%; in the experiment on HIPK4 it was 36%; in the experiment on HPK1, 0%.
`Cn1ccc2ncnc(Oc3ccc(Nc4nc5ccccc5[nH]4)cc3)c21`: the “%Inh” value turned out to be 0% in the experiment with GRK7; 12% in the experiment on GSK3A; 0% with GSK3B (setting [1]); 50% in the experiment on HASPIN; 8% in the experiment with HCK; 17% in the experiment with HIPK1. Also, the “%Inh” value was determined as 0% with HIPK2, 0% with HIPK3, 9% in the experiment on HIPK4 and 0% with HPK1.
Take `O=C(Nc1n[nH]c2nc(-c3nccs3)c(Br)cc12)C1CC1` [SB-742251]: the “%Inh” value came to 0% in the experiment with GRK7; 89% in the experiment with GSK3A; 39% in the experiment on GSK3B (1 µM); 11% with HASPIN; 0% with HCK; 0% in the experiment with HIPK1. Besides, the “%Inh” value with HIPK2 is recorded as 0%; in the experiment on HIPK3 it was 0%; in the experiment with HIPK4, 0%; in the experiment on HPK1, 48%.
`Cc1cccc(-c2nc(Nc3ccc4[nH]ncc4c3)c3ccccc3n2)n1` [GW857175]: the “%Inh” value in the experiment with GRK7 came to 4%; in the experiment with GSK3A it was 14%; with GSK3B (setting [1]), 21%; with HASPIN it was 68%; with HCK it was 0%; in the experiment on HIPK1 it was 0%. In addition, the “%Inh” value is given as 20% with HIPK2, 35% with HIPK3, 3% in the experiment with HIPK4 and 54% in the experiment on HPK1.
For the compound `Fc1cc(Cl)ccc1Nc1ccnc2cc(-c3ccc(CN4CCCCC4)o3)ccc12` [GW560116], the “%Inh” value in the experiment with GRK7 came out at 0%; in the experiment on GSK3A, 0%; with GSK3B (setting [1]), 0%; in the experiment with HASPIN, 32%; with HCK it was 0%; with HIPK1 it was 0%. In addition, the “%Inh” value in the experiment with HIPK2 is listed as 0%; in the experiment on HIPK3 it was 1%; with HIPK4 it was 0%; with HPK1, 14%.
